Screening data: PubChem, National Center for Advancing Translational Sciences (NCATS)
Only some compounds are listed: those with a hit (about 21% of all), similar ones and a draw of the others.
Shiga toxin inh – blocks Shiga toxin action in Vero cells; Vero cells, Shiga toxin protein synthesis inhibition reporter; inhibition, % at 38.7 µM; 9.2% of 290,000 active; in the data active means inhibition mostly above about 28%, no sharp cut-off; inactive means mostly below about 43%; further: 0% is about no effect
Pf growth 48h – P. falciparum growth inhibition at 48 hours (one generation). Potency, µM (top dose mostly 28.7 µM), without a hit: at the highest dose activity change, negative = inhibition, actives largely listed as inhibitors. 5.9% of 310,000 active. P. falciparum luciferase growth in erythrocytes, 48 h; active means well fitted inhibition curve with a large enough effect; inconclusive means small, poorly fitted or top-dose-only effect, or another doubt; inactive means no such curve, though single readings can be large or run the other way; further: potency means the concentration at half of the fitted maximal effect; on the % scale 0 is the no-effect control and ±100 the full control effect
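Cell-based growth assay: transgenic P. falciparum expressing firefly luciferase, cultured in red cells within RPMI 1640 containing 0.5% w/v Albumax, 24 mM bicarbonate and gentamycin. A drop in luciferase activity indicates inhibition.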
CHX counter – counter-screen hit for Shiga toxin inhibitors, cycloheximide. cell reporter, cycloheximide protein synthesis inhibition counterscreen. max response, %. 12% of 300,000 active. AID 2314; in the data active means max response mostly above about 13%, no sharp cut-off; inactive means mostly below about 14%; further: read at 38.3 µM for the half of the compounds with a filed dose; 0% is about no effect
NS1 inh – inhibitors of influenza NS1 protein function; Potency, µM (titrated, usually from 46.1 µM), for inactives: at the highest dose activity, positive = more growth; 0.4% of 270,000 active; AID 2326; further: potency means the concentration at half of the fitted maximal effect; actives are rising curves; nearly all actives have a fitted effect of over 50% in size
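A cell-based growth assay was used: compounds that relieve NS1-induced slow growth of budding yeast raise OD600. Assay medium was yeast nitrogen base with ammonium sulphate and -URA supplement, pH 6.0, with 2% galactose.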
SARS PLP yeast – blocks SARS-CoV papain-like protease in a yeast assay; 0.19% of 330,000 active; Potency, µM (highest dose often 32.9 µM), inactives show at the top dose activity, positive = growth rescue, usual class: activators; S. cerevisiae expressing SARS-CoV PLpro, growth rescue; further: potency means the concentration at half of the fitted maximal effect; 0% is about no effect; nearly all actives have a fitted effect of over 55% in size
Pf growth 96h – P. falciparum growth inhibition at 96 hours | P. falciparum luciferase reporter growth, 96 h | Potency, µM (titrated, usually from 28.7 µM), for the others: top-dose activity change, negative = inhibition, most hits filed as inhibitors | 6.9% of 320,000 active | AID 504834; active means well fitted inhibition curve with a large enough effect; inconclusive means small, poorly fitted or top-dose-only effect, or another doubt; inactive means no such curve, though single readings can be large or run the other way; further: potency means the concentration at half of the fitted maximal effect; on the % scale 0 is the no-effect control and ±100 the full control effect
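Two parasite generations (96 h, 37 C, 5% CO2) of compound exposure in infected erythrocytes (0.05% parasitemia, 2% hematocrit). Luciferase-reporter P. falciparum; decreased luminescence indicates inhibited growth, aimed at apicoplast-acting delayed death.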
The depositor's hits bear a star. Unless noted, the call rests on the fitted dose curve.

How did N#C/C(=C/c1ccc(C(=O)O)cc1)C(=O)Nc1ccccc1 do in these assays?
Shiga toxin inh: -15; Pf growth 48h: 10%; CHX counter: 7; SARS PLP yeast: -2%; Pf growth 96h: 12%

How did CCOC(=O)C1(Cc2cccc(OC)c2)CCCN(C(=O)c2ccc(OC)o2)C1 (configuration not stated) do in these assays?
Shiga toxin inh: 113*; Pf growth 48h: inconclusive; CHX counter: 41*; NS1 inh: 14%; SARS PLP yeast: 1%; Pf growth 96h: 40%

How did O=C(CCC(=O)c1ccccc1)NCc1ccccc1 do in these assays?
Shiga toxin inh: 17; Pf growth 48h: inconclusive; CHX counter: -1; NS1 inh: 2%; SARS PLP yeast: 1%; Pf growth 96h: 37%

Results for CCOC(=O)C1=C(CN2CCSCC2)NC(=O)NC1c1cc(C)ccc1C (configuration not stated) ?
Shiga toxin inh: -2; Pf growth 48h: 12µM*; CHX counter: -3; NS1 inh: 3%; SARS PLP yeast: 1%; Pf growth 96h: -1%

Results for COc1ccc(NC(=O)C2CCCN(c3ncccn3)C2)cc1 (configuration not stated) ?
Shiga toxin inh: 92*; Pf growth 48h: 59%; CHX counter: 30*; NS1 inh: -3%; SARS PLP yeast: 0%; Pf growth 96h: -3%

What do the screens show for `O=C(CCN1CCOCC1)NNC(=O)Nc1cccc(C(F)(F)F)c1`?
Shiga toxin inh: -10; Pf growth 48h: 5%; CHX counter: 0; NS1 inh: -1%; SARS PLP yeast: 3%; Pf growth 96h: 10µM*

What do the screens show for `CCN(C(=O)COC(=O)Cc1ccc(F)cc1)c1c(N)n(Cc2ccccc2)c(=O)[nH]c1=O`?
Pf growth 48h: 6%; SARS PLP yeast: -4%; Pf growth 96h: 24%

What do the screens show for `CCOC(=O)N1CCN(C(=O)c2ccc(Cn3c(=S)[nH]c4ccc(Br)cc4c3=O)cc2)CC1`?
Shiga toxin inh: -3; Pf growth 48h: 12µM*; CHX counter: 1; NS1 inh: 12%; SARS PLP yeast: 1%; Pf growth 96h: 3.7µM*

How did CCCCC(=O)Nc1ccc(Cl)cn1 do in these assays?
Shiga toxin inh: 35; Pf growth 48h: 35%; CHX counter: 14; NS1 inh: -11%; SARS PLP yeast: 2%; Pf growth 96h: -13%

Results for COc1ccc(CCNC(=O)C2CCCN(S(=O)(=O)c3ccc(F)cc3)C2)cc1OC (configuration not stated) ?
Shiga toxin inh: 22; Pf growth 48h: inconclusive; CHX counter: -1; NS1 inh: 6%; SARS PLP yeast: 3%; Pf growth 96h: inconclusive

Results for Cc1ocnc1C(=O)Nc1ccc(Cl)cc1 ?
Shiga toxin inh: 122*; Pf growth 48h: 156%; CHX counter: 44*; NS1 inh: -16%; SARS PLP yeast: -3%; Pf growth 96h: 111%

Results for CCOC(=O)c1ccccc1NC(=O)C1CC(=O)N(C(C)(C)C)C1 (configuration not stated) ?
Pf growth 48h: 4%; CHX counter: -1; NS1 inh: -2%; SARS PLP yeast: -4%; Pf growth 96h: 24%

Results for C=CC[C@@H](CC(=O)NCCO)C(=O)NCCOC(=O)[C@@H](CC=C)Cc1ccc(F)cc1 ?
SARS PLP yeast: 2%

Results for COc1cc(-c2nc(C(=O)NC3CCN(Cc4ccccc4)CC3)cc3c2[nH]c2ccccc23)cc(OC)c1OC ?
Shiga toxin inh: -14; Pf growth 48h: inconclusive; CHX counter: 1; NS1 inh: -5%; SARS PLP yeast: -1%; Pf growth 96h: 2.1µM*

Results for N/C(=N\OC(=O)COc1ccccc1Cl)c1ccc(Cl)cc1 ?
Shiga toxin inh: active; Pf growth 48h: 8%; CHX counter: 15*; NS1 inh: -3%; SARS PLP yeast: -20%; Pf growth 96h: inconclusive

What do the screens show for `Cc1cc[n+](-c2[nH]c(=O)sc2/C=N/N=C(\[O-])c2ccccc2)cc1`?
Shiga toxin inh: 68*; Pf growth 48h: -28%; CHX counter: 49*; NS1 inh: 7%; SARS PLP yeast: 0%; Pf growth 96h: 52%

What do the screens show for `CCOC(=O)c1cccc(NC(=O)c2ccc(NC(=O)C3CCCO3)cc2)c1` (configuration not stated)?
Shiga toxin inh: 21; Pf growth 48h: inconclusive; CHX counter: 6; NS1 inh: -1%; SARS PLP yeast: -3%; Pf growth 96h: 7.4µM*

Results for CC(C)(C)N(Cc1ccccc1)C(=O)COC(=O)/C=C/c1ccc2c(c1)OCO2 ?
Pf growth 48h: -19%; SARS PLP yeast: 0%; Pf growth 96h: 2%
